Measured values taken from PubChem BioAssay AID372 (MTDP, 2006).
Screen size: about 100,000 compounds; about 770 (0.77%) were called active. The sample holds actives, similar compounds and a random draw of the others, so the mix is not that of the screen. Cut-off read from the data, not from the text of the source: active = inhibition above about 50%; inactive = the rest.

The compounds below were run against Gag-Pol polyprotein (Human immunodeficiency virus type 1 group M subtype B (isolate HXB2)) (UniProt P04585) (assay: RNase H inhibition, HIV 1 Gag Pol polyprotein, FRET biochemical assay, screening (AID 372)). Details: HIV-1 RT RNase H, FRET RNA/DNA substrate fluorescence; at 10 µM; active compounds read high.
With `O=C(Nc1ccccc1C#Cc1ccccc1)C(c1ccccc1)c1ccccc1` the inhibition was 8% (inactive).
With `O=[N+]([O-])c1ccc2nc3c([nH]c4ccccc43)c(N3CCOCC3)c2c1` the inhibition was 6% (inactive).
`COc1ccc(S(=O)(=O)N(CC(=O)NCc2ccccc2)Cc2ccccc2)cc1` was tested, and the inhibition was 10% (inactive).
`O=C1C(=O)N(c2ccc(Br)cn2)C(c2ccccc2[N+](=O)[O-])/C1=C(/O)c1ccccc1` (stereo not drawn) was tested, and the inhibition was 4% (inactive).
With `Cc1ccc(-c2csc(/C(C#N)=C/Nc3cccc(F)c3)n2)cc1` the inhibition was 4% (inactive).
In the case of `CCOC(=O)c1c(NC(=O)CSc2nccn2C)sc2c1CCCC2`, the inhibition was 0% (inactive).
With `Cc1c(N2C(=O)S/C(=C\c3ccc([N+](=O)[O-])cc3)C2=O)c(=O)n(-c2ccccc2)n1C` the inhibition was 3% (inactive).
For `O=C(NC(=S)Nc1ccc2oc(-c3cc(Cl)ccc3Cl)nc2c1)c1ccc(F)cc1`, the inhibition was 19% (inactive).
`O=C(/C=C/c1ccc(Cl)cc1)Nc1ccc(-c2nc3ccccc3o2)cc1` was tested, and the inhibition was 52% (active).
For `COc1ccc(OC)c(/C=C2/SC(=O)N(CNc3ccc(Br)cc3C)C2=O)c1`, the inhibition was 5% (inactive).
With `COc1ccc(-c2cc(C(=O)NCc3ccco3)c3ccccc3n2)cc1` the inhibition was 14% (inactive).
In the case of `Oc1c(Br)cc(Cl)cc1/C=C/c1ccc2cccc(O)c2n1`, the inhibition was 15% (inactive).
In the case of `O=C(NCc1cccnc1)c1cnn2c(C(F)(F)F)cc(-c3ccc4c(c3)OCO4)nc12`, the inhibition was 11% (inactive).
With `O=C(CSc1nc2ccc(N3C(=O)c4ccccc4C3=O)cc2s1)c1ccc(Cl)cc1` the inhibition was 56% (active).
`O=C1NC(=O)N(Cc2ccccc2)C(=O)/C1=C/c1ccc(-c2ccc([N+](=O)[O-])cc2)o1` was tested, and the inhibition was 63% (active).
In the case of `O=C1N=c2ccc(Br)cc2=C1c1sc(=O)n(-c2ccc(O)cc2)c1O`, the inhibition was 41% (inactive).
With `COc1ccc(C2(CNS(=O)(=O)c3ccccc3)CCCC2)cc1OC` the inhibition was 0% (inactive).
With `O=C(N/N=C/c1cccc(Cl)c1Cl)c1ccc(Cl)c(Cl)c1` the inhibition was 5% (inactive).
In the case of `Cc1ccc(-n2nc3cc(C)c(NC(=O)c4ccccc4Br)cc3n2)cc1`, the inhibition was 4% (inactive).
For `CCCN1CCC(NCCc2ccc(F)cc2)CC1`, the inhibition was 1% (inactive).
With `CCOc1ccc(N(CC(=O)Nc2ccc(C)c(Cl)c2)S(C)(=O)=O)cc1` the inhibition was 56% (active).
For `O=C(Nc1ccccc1I)c1ncn[nH]1`, the inhibition was 54% (active).
`O=C(N/N=C/c1ccc(Cl)c([N+](=O)[O-])c1)c1ccccn1` was tested, and the inhibition was 11% (inactive).
`O=C(Nc1nc2ccc3ccccc3c2s1)c1ccc(Cl)cc1` was tested, and the inhibition was 54% (active).
With `O=C1c2ccc(Oc3ccc([N+](=O)[O-])cc3)cc2C(=O)N1c1nc2ccccc2s1` the inhibition was 11% (inactive).
With `O=C(O)c1c[nH]c2ccc(Br)cc2c1=O` the inhibition was 13% (inactive).
For `O=C(N/N=C/c1cc(Cl)cc([N+](=O)[O-])c1O)/C(=C/C=C/c1ccccc1)NC(=O)c1ccccc1`, the inhibition was 19% (inactive).
In the case of `COC(=O)C1=C(C)N(C)C(=O)NC1c1cc2c(cc1[N+](=O)[O-])OCO2` (stereo not drawn), the inhibition was 3% (inactive).
For `Cc1ccc(NCC(=O)N/N=C\c2ccccc2OCC(=O)O)cc1`, the inhibition was 7% (inactive).
For `NC1=NC(=O)/C(=C/c2ccc(OC(=O)c3cccc4ccccc34)cc2)S1`, the inhibition was 20% (inactive).
For `COc1ccc(/C=C2/SC(=O)N(CNc3ccc(Br)cc3C)C2=O)cc1`, the inhibition was 7% (inactive).
For `Cc1cc(/C=C2/SC(=S)NC2=O)c(C)n1-c1ccc(Cl)cc1`, the inhibition was 2% (inactive).
With `N#C/C(=C\C=C\c1ccccc1[N+](=O)[O-])c1nc(-c2cc3cc([N+](=O)[O-])ccc3oc2=O)cs1` the inhibition was 6% (inactive).
In the case of `COc1ccc(OCCOc2cccc(/C=C3\SC(=S)NC3=O)c2)cc1`, the inhibition was 18% (inactive).
In the case of `COc1ccc(N2C(=O)NC(=O)/C(=C\c3cc(I)c(OC)c(OC)c3)C2=O)cc1`, the inhibition was 7% (inactive).
`COc1cccc(/C=C2/SC(=S)N(CCC(=O)Nc3nnc(C)s3)C2=O)c1` was tested, and the inhibition was 7% (inactive).
For `C=CCN1C(=O)C(O)=C(C(C)=O)C1c1ccc(Br)cc1` (stereo not drawn), the inhibition was 8% (inactive).
In the case of `C=CCN1C(=O)/C(=C\c2ccc(-c3ccc(C(=O)OCC)cc3)o2)C(=O)NC1=S`, the inhibition was 45% (inactive).
`Cc1cc(C)nc(NS(=O)(=O)c2ccc(NS(=O)(=O)c3ccc4c(c3)C(=O)c3ccccc3-4)cc2)n1` was tested, and the inhibition was 15% (inactive).
With `O=C(Nc1ccc(-c2nc3ccccc3[nH]2)cc1)c1ccc(Cl)cc1` the inhibition was 14% (inactive).
In the case of `CC1CCN(Cc2c(O)ccc3c(=O)c(-c4ccc(Cl)cc4)coc23)CC1`, the inhibition was 0% (inactive).
For `O=C1NC(=O)N(c2ccccc2)C(=O)/C1=C/c1cccn1-c1ccc(Br)cc1`, the inhibition was 29% (inactive).
For `Cc1ccc(-c2nc3cc(Cl)ccc3o2)cc1NC(=O)c1cccc(Cl)c1Cl`, the inhibition was 16% (inactive).
In the case of `O=C(CSc1n[nH]c(-c2ccncc2)n1)c1ccc(O)cc1O`, the inhibition was 15% (inactive).
`Cn1c(/C=C/c2ccc(Br)cc2)c([N+](=O)[O-])c(=O)n(C)c1=O` was tested, and the inhibition was 6% (inactive).
For `COc1ccc(/C=C/C(=O)Nc2ccc(I)cc2)cc1OC`, the inhibition was 16% (inactive).
`S=C(Nc1cccc2ccccc12)N1CCN(C(c2ccccc2)c2ccccc2)CC1` was tested, and the inhibition was 5% (inactive).
`C=C(C)c1cccc(C(C)(C)NC(=O)NCc2ccccn2)c1` was tested, and the inhibition was 0% (inactive).
For `Cc1ccc(C(=O)NC(=S)Nc2ccc(O)c(-c3nc4ccccc4s3)c2)cc1`, the inhibition was 37% (inactive).
With `O=C(NC(=S)Nc1ccc2oc(-c3ccccc3)nc2c1)c1ccccc1Cl` the inhibition was 7% (inactive).
`CCOc1ccc(/C=C/c2c([N+](=O)[O-])c(=O)n(C)c(=O)n2C)cc1` was tested, and the inhibition was 16% (inactive).
`Cc1cc(I)ccc1NC(=O)c1ccccc1F` was tested, and the inhibition was 8% (inactive).
With `O=C(/C=C/c1cccs1)c1ccc(C(=O)/C=C/c2cccs2)cc1` the inhibition was 13% (inactive).
`CCOc1ccc(C(=O)NC(=S)Nc2cc(-c3nc4cc(C)ccc4o3)ccc2Cl)cc1` was tested, and the inhibition was 60% (active).
For `COc1ccc(Cc2ccc(OC)cc2)cc1`, the inhibition was 5% (inactive).
In the case of `O=C(CSc1nnnn1-c1ccccc1)Nc1ccc(C(=O)O)cc1`, the inhibition was 0% (inactive).
In the case of `COc1cc([N+](=O)[O-])ccc1NC(=O)c1cc2ccccc2cc1OC`, the inhibition was 53% (active).
For `CCC1CCc2c(sc(NC(=O)CCC(=O)O)c2C#N)C1` (stereo not drawn), the inhibition was 2% (inactive).
With `Cc1ccc(Nc2cc(N3CCN(c4ccccc4Cl)CC3)c([N+](=O)[O-])cc2[N+](=O)[O-])cc1` the inhibition was 13% (inactive).
For `Cc1ccc(/C=C/C(=O)Nc2ncc(Cc3cc(Cl)ccc3Cl)s2)cc1`, the inhibition was 24% (inactive).
`CC1CC(N(c2ccccc2)S(=O)(=O)c2ccc(Cl)cc2)c2ccccc2N1` (stereo not drawn) was tested, and the inhibition was 60% (active).
`COc1cccc(C(=O)Nc2ccc(-c3cc4ccccc4oc3=O)cc2)c1` was tested, and the inhibition was 45% (inactive).
For `CCOC(=O)C1=C(C)N=c2s/c(=C\c3ccc(-c4cc(C)c(C)c([N+](=O)[O-])c4)o3)c(=O)n2C1c1ccc(OC)cc1` (stereo not drawn), the inhibition was 55% (active).
`O=C1N=c2ccc(Br)cc2=C1c1sc(=O)n(-c2cccc(Cl)c2)c1S` was tested, and the inhibition was 50% (active).
For `O=C(COc1ccc(/C=N/NS(=O)(=O)c2ccccc2)cc1)Nc1ccc(F)cc1`, the inhibition was 4% (inactive).
In the case of `CCOC(=O)C1CCN(C(=O)COc2ccc(C)cc2C)CC1`, the inhibition was 4% (inactive).
In the case of `O=C1NC(=S)N(c2ccccc2)C(=O)/C1=C/c1cccn1-c1ccc(Cl)cc1`, the inhibition was 52% (active).
For `CCC1CCc2c(sc(NC(=O)c3ccc(Br)o3)c2C(=O)OC)C1` (stereo not drawn), the inhibition was 13% (inactive).
In the case of `CCCC1CCc2c(sc(N)c2C#N)C1` (stereo not drawn), the inhibition was 39% (inactive).
For `Cc1cc(C)cc(NC(=O)Cc2ccccc2)c1`, the inhibition was 3% (inactive).
For `COC(=O)C1=C(C(=O)OC)SC2(S1)C(C(=O)OC)=C(C(=O)OC)SC1=C2c2cccc(C)c2NC1(C)C`, the inhibition was 18% (inactive).
In the case of `O=C(/C=C\c1ccc([N+](=O)[O-])cc1)Nc1ccc(N2CCOCC2)cc1`, the inhibition was 7% (inactive).
`CS(=O)(=O)N(Cc1ccc(Cl)cc1)c1ccc(C(=O)N2CCCC2)cc1` was tested, and the inhibition was 57% (active).
With `O=C(N/N=C/c1ccc(I)cc1)C1CC(=O)N(c2ccccc2)C1` (stereo not drawn) the inhibition was 9% (inactive).
For `CCC(C)OC(=O)C1=C(C)NC2=C(C(=O)CC(c3ccc(Cl)cc3)C2)C1c1ccc(OC(C)=O)cc1` (stereo not drawn), the inhibition was 11% (inactive).
In the case of `COc1ccccc1NC(=O)c1ccc(-c2ccc([N+](=O)[O-])cc2OC)o1`, the inhibition was 30% (inactive).
`CC1CC(N(C(=O)c2ccc(Cl)cc2)c2ccccc2)c2ccccc2N1` (stereo not drawn) was tested, and the inhibition was 10% (inactive).
With `CC1=C(C(=O)OCc2ccccc2)C(c2ccc(C)s2)NC(=O)N1` (stereo not drawn) the inhibition was 55% (active).
`CC1=C(C(=O)OCCc2ccccc2)C(c2ccc(C)s2)NC(=O)N1` (stereo not drawn) was tested, and the inhibition was 19% (inactive).
For `O=C(CN(c1cccc(Cl)c1)S(=O)(=O)c1ccccc1)N1CCN(Cc2ccccc2)CC1`, the inhibition was 14% (inactive).
`CCc1ccc2oc(-c3ccc(C)c(NC(=O)COc4ccc(Cl)cc4)c3)nc2c1` was tested, and the inhibition was 52% (active).
With `O=c1c2ccccc2c(-c2ccccc2)nn1CCc1ccccc1` the inhibition was 53% (active).
In the case of `Cc1ccccc1-c1nc2cc(NC(=O)c3ccc(-c4ccccc4[N+](=O)[O-])o3)ccc2o1`, the inhibition was 37% (inactive).
